Compounds with a hit are over-represented: about 18% of the library has one in this group of screens.
IL-1B inflam inh: blocks inflammasome-driven IL-1 beta release. THP-1 LPS/ATP IL-1B secretion, AlphaLISA, 16 h; hits give low values. activity change, % at 57.5 µM. 360,000 compounds, 4.7% hits; in the data active means activity change below about -50%; inconclusive means mostly about -30% to -49%; further: on the % scale 0 is the no-effect control and ±100 the full control effect
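THP-1 cells pretreated 1 hr with compounds (up to 57.5 uM final), then stimulated with LPS (250 ng/mL final) plus ATP (1.25 mM final); secreted IL-1B measured by AlphaLISA after 16 hr, decreased signal indicating inhibition.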
TGFb inhibitor: blocks TGF-b signaling | Potency, µM (highest dose often 46.1 µM), for the others: top-dose activity, negative = inhibition, actives largely listed as inhibitors | AID 588855 | HepG2 CAGA-GFP TGF-b/SMAD3 reporter, GFP fluorescence, 18 h; TGF-beta stimulated, 500 pg/mL final | 410,000 compounds, 1.2% hits; further: potency means the concentration at half of the fitted maximal effect; on the % scale 0 is the no-effect control and ±100 the full control effect; nearly all actives have a fitted effect of over 65% in size
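HEPG2 CAGA-GFP reporter cells (1000/well, DMEM with 1% FBS) received compounds, then recombinant TGF-beta at 500 pg/mL final for 18 hours at 37 degrees C. Per-cell GFP summed per well was normalised to unstimulated and stimulated DMSO controls before curve fitting.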
DT40 TDP1 CPT: growth inhibition of DT40 Tdp1-/-;hTDP1 cells with camptothecin (screen for TDP1 inhibitors); chicken DT40 Tdp1-/-;hTDP1 cells + 20 nM CPT, ATP luminescence, 48 h; Potency, µM (doses to about 46.2 µM), for the others: at the top dose activity change, negative = growth inhibition, most hits filed as inhibitors; 420,000 compounds, 12% hits; AID 686979; further: potency means the concentration at half of the fitted maximal effect; on the % scale 0 is the no-effect control and ±100 the full control effect; nearly all actives have a fitted effect of over 55% in size
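Chicken DT40 Tdp1-/- cells stably complemented with human TDP1 were seeded at 400 cells/well in medium containing 20 nM camptothecin, exposed to pin-transferred compounds, and grown at 37 °C for at least 48 hr. Viability was read as ATP luminescence.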
HepG2 tox: kills HepG2 cells in TGF-b inhibitor counter-screen | HepG2 CAGA-GFP viability, ATP luminescence, 18 h | Potency, µM (highest dose often 46.1 µM), for the others: at the highest dose activity change, negative = cytotoxicity, usual class: cytotoxic | 410,000 compounds, 0.76% hits | AID 588856; further: potency means the concentration at half of the fitted maximal effect
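HepG2 CAGA-GFP cells (1000/well, DMEM with 1% FBS) received compound, then TGF-beta at 500 pg/mL final, and were incubated 18 hours at 37 degrees C. Viability was read by CellTiter-Glo luminescence. Media-only wells were set as complete cell-killing and DMSO as no toxicity.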
TDP1 cell noCPT: qHTS for Inhibitors of human tyrosyl-DNA phosphodiesterase 1 (TDP1): qHTS in cells in absence of CPT. AID 686978, 2013. DT40 Tdp1-/- hTDP1 cells, no CPT, ATP luminescence, 48 h. Potency, µM (highest dose often 46.2 µM), inactives show at the top dose activity change, negative = growth inhibition, actives largely listed as inhibitors. 420,000 compounds, 15% hits; further: potency means the concentration at half of the fitted maximal effect; on the % scale 0 is the no-effect control and ±100 the full control effect; nearly all actives have a fitted effect of over 55% in size
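Camptothecin absent (DMSO only). Human TDP1-complemented DT40 knockout cells, 400 cells/well, 37 °C for minimum 48 hr; ATP measured via CellTiter-Glo, 30 min dark incubation, luminescence.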
TDP1 inh: blocks human tyrosyl-DNA phosphodiesterase 1; 350,000 compounds, 0.28% hits; AID 485290; Q9NUW8; recombinant TDP1, AlphaScreen DNA substrate cleavage; Potency, µM (titrated, usually from 130 µM), for the others: at the highest dose activity change, negative = inhibition, usual class: inhibitors; further: potency means the concentration at half of the fitted maximal effect; on the % scale 0 is the no-effect control and ±100 the full control effect; nearly all actives have a fitted effect of over 40% in size
Target sequence (Q9NUW8 whole entry, looked up): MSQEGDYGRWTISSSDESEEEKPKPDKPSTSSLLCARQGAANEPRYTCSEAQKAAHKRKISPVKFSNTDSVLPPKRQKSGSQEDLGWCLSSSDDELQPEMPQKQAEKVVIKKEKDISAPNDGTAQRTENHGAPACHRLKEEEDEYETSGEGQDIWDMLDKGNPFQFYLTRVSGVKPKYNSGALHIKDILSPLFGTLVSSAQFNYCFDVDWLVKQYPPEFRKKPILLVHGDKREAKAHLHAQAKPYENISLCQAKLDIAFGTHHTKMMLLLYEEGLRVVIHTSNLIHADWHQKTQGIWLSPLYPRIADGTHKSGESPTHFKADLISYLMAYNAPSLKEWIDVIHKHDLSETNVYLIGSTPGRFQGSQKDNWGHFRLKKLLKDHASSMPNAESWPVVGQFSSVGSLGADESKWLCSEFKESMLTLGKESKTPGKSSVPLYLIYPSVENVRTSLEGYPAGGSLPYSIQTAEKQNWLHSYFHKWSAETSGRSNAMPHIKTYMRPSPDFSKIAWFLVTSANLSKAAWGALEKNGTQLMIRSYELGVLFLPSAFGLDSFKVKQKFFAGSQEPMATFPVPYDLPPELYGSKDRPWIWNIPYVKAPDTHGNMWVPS
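E. coli-derived human Tdp1, 1 nM final. Cpd preinc 15 min RT; substrate 15 nM final, 5 min RT; AS bead mix 10 ug/ml final, 10 min RT. Signal loss = tyrosine-FITC cleavage. No-enzyme wells = max signal.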
* = called active by the depositor; i = inactive; ? = inconclusive; . = no result shown; [ ] = dose if it differs, or a comment. Unless noted, the call rests on the fitted dose curve; in most records, active means well fitted curve in the direction sought with a large enough effect; inconclusive means small, poorly fitted or top-dose-only effect, or another doubt; inactive means no such curve, though single readings can be large; an effect the other way counts as inactive or inconclusive.

SMILES	IL-1B inflam inh	TGFb inhibitor	DT40 TDP1 CPT	HepG2 tox	TDP1 cell noCPT	TDP1 inh
CC1(Cc2ccccc2C#N)C(=O)Nc2ccc(-c3ccccc3)cc21 (centres undefined)	-18	10%	?	-9%	?	.
CCS(=O)(=O)Nc1cc(-c2cn3ccc(C)cc3n2)ccc1C	.	-12%	?	-26%	21µM*	7%
O=C(CN1C(=O)NC2(CCCCCCC2)C1=O)Nc1ccc(Cl)cc1	17	-20%	13µM*	-46%	15µM*	-1%
O=C(Nc1nc(-c2ccccn2)cs1)C1CC(=O)N(c2ccc3c(c2)OCCO3)C1 (centres undefined)	23	8%	26µM*	-28%	16µM*	3%
CCOC(=O)c1c(C)[nH]c(C)c1C(=O)CN1C(=O)NC2(CCC(C)CC2)C1=O (centres undefined)	-24	-9%	-25%	-1%	-23%	-5%
COc1ccc(C2SCC(=O)N2c2ccc(F)cc2)cc1 (centres undefined)	10	2%	-4%	-1%	1%	.
COc1cc(CN2CCOc3ccc(CN4CCC(O)(c5cccnc5)CC4)cc3C2)cc(OC)c1	.	.	6%[9.04 µM]	.	-12%	.
CC1(C)CC2CC(C)(CN2S(=O)(=O)c2ccc(C(=O)Nc3ccc(S(=O)(=O)N4CCOCC4)cc3)cc2)C1 (centres undefined)	37	-10%	3.7µM*	-1%	5.2µM*	-3%
CCCSC1=NC2(CCN(C(=O)NC3CCCCC3)CC2)N=C1c1ccc(Cl)cc1	.	-2%	3%	-2%	4%	-1%
CCOc1ccc(NS(=O)(=O)c2ccc(NC(=O)c3cccnc3)c(OC)c2)cc1	16	0%	-10%	-22%	-20%	3%
Cc1cc(C(=O)N2CCC2(C)C(=O)NS(=O)(=O)c2ccc(Cl)cc2)nn1C (centres undefined)	0	-21%	0%	7%	-5%	.
COc1ccc(S(=O)(=O)N2CCCCC2)cc1NC(=O)CNc1ccc(F)cc1C	11	2%	?	2%	-28%	3%
COc1ccc(/C=N/NC(=O)Nc2cccc3nsnc23)cc1OC	-15	18%	9.2µM*	2%	9.2µM*	-3%
CC(C)N(Cc1ccccc1)C(=O)CN1C(=O)COc2ccc(S(=O)(=O)N3CCCCCC3)cc21	-21	?	15µM*	1%	13µM*	4%
COC(=O)c1cc(S(=O)(=O)N2CCCCCC2)c[nH]1	11	20%	2%	10%	-11%	.
O=C1CC(c2ccco2)CC(O)=C1C=Nc1cc(Cl)ccc1O (centres undefined)	21	-6%	15µM*	-44%	18µM*	?
Cc1nnc(SCC(=O)NNC(=O)COc2ccc(Br)cc2)n1C	-2	-16%	1%	1%	8%	-1%
COc1ccc(/C=c2\sc3nc(-c4ccccc4)c(-c4ccccc4)n3c2=O)cc1OC	-9	38%	?	-9%	16µM*	2%
C#CC(c1ccccc1)(c1ccccc1)n1ccnc1	-16	-5%	?	-17%	23µM*	.
CCCc1cc(-c2nc(N)ncc2-c2ccc3c(c2)OCCCO3)c(O)cc1OC	?	?	?	-124%	26µM*	10%
FC(F)(F)c1nc(N2CCCC2)ncc1-c1nnnn1-c1ccccc1	-19	-10%	16µM*	-19%	23µM*	-4%
COc1ccc(Oc2nc3c(c(=O)n(C)c(=O)n3C)n2Cc2ccc(Cl)cc2Cl)cc1	.	-12%	?	-11%	21µM*	0%
COc1ccc(Br)cc1/C=C/C(=O)Nc1ccc2ccccc2c1	-20	?	?	-16%	?	5%
COc1ccc(N2CCN(C(=O)CNC(=O)c3nn(-c4ccc(OC)cc4)c(=O)c4ccccc34)CC2)cc1	?	-2%	?	0%	18µM*	3%
CC1(C)CC(=O)C2=C(C1)c1c(ccc3ccccc13)NC2c1ccco1 (centres undefined)	?	?	?	-39%	?	-14%
SMILES	IL-1B inflam inh	TGFb inhibitor	DT40 TDP1 CPT	HepG2 tox	TDP1 cell noCPT	TDP1 inh
Nc1cccc2nc3ccccc3cc12	23	?	6.5µM*	14%	?	-5%
COc1cc(-c2ccno2)ccc1S(=O)(=O)N1CCN(c2cc(C)ccc2C)CC1	.	?	?	-24%	?	4%
Cc1ccc2occ(-c3cc(-c4ccc(Cl)cc4)nc4c3COc3ccccc3-4)c(=O)c2c1	.	6%	0%	-3%	1%	5%
COc1ccc(C(=O)Nc2cc(C(C)=O)c(C)oc2=O)cc1	-10	1%	-10%	-19%	?	-7%
CCOC(=O)c1c(C)[nH]c(C)c1S(=O)(=O)N(C)CC(=O)Nc1ccc(C)cc1C	.	-26%	-15%	-17%	-25%	3%
CN1CCN(c2ccccc2NC(=O)Cc2ccc(Cl)cc2)CC1	-29	-3%	-18%	-6%	-18%	4%
O=C(Nc1nnc(-c2cccnc2)o1)c1cccc(Cl)c1	14	?	23µM*	-32%	16µM*	11%
C[C@H]1CCC(=O)N(CCSc2ccc(Br)cc2)CC1	-2	4%	16µM*	-36%	18µM*	-5%
O=C(C1=C[C@@H]2[C@H]3C(=O)N(c4ccccc4)C(=O)[C@H]3[C@@H](C(=O)c3ccc(Cl)cc3)N2C=C1)c1ccccc1	.	.	.	.	.	3%
CN(C)c1ccc(CNC(=O)C2CCCN(S(=O)(=O)c3ccc4c(ccn4C)c3)C2)cc1 (centres undefined)	.	-22%	16µM*	-30%	21µM*	4%
Cc1nc(NC(=O)c2cccnc2)ccc1Br	-22	13%	-23%	0%	?	0%
COc1ccc(/C=N/NC(=O)c2cc(-c3ccccc3OC(C)C)nc3ccccc23)cc1CN1CCOCC1	?	-4%	?	-48%	?	5%
CCC(=O)Nc1ccc(C(=O)NNC(=O)COc2cccc(C)c2)cc1	12	-5%	-1%	10%	-15%	3%
CCCC(=Nc1ccccc1OC)C1=C(O)CC(c2ccccc2)CC1=O (centres undefined)	i	-22%	?	-2%	?	0%
C=CCOC(=O)C(C(C)=O)C(NC(=O)OC)c1cccc(F)c1 (centres undefined)	.	.	.	.	.	-1%[21 µM]
O=C(O)Cc1sc(N/N=C\c2ccccc2)nc1-c1ccccc1	3	6%	-9%	-7%	23µM*	8%

Compound activity (PubChem)
